Rows were chosen to be rich in hits. Some 3.1% of all compounds tested hit in one or more screens of this group.
PLK1 PBD block: PLK1 (human) polo-box domain binding inhibition. P53350. Potency, µM, for the others: max response, negative = inhibition, hits mostly inhibitors. Plk1 PBD binding of FITC phosphopeptide, fluorescence polarization. AID 720504. actives 2.8% (n = 360,000); note: series mostly up to about 57 µM; % is set by controls: 0 for no effect and ±100 for the full control effect; nearly all actives have a fitted effect of over 65% in size
Pin1 inh: blocks the human prolyl isomerase Pin1; Q13526; Pin1 FP peptide displacement, HiFluor488, 10 min; Potency, µM (highest dose often 115 µM), for inactives: at the top dose activity, negative = inhibition, usual class: inhibitors; actives 0.009% (n = 390,000); active = well fitted inhibition curve with a large enough effect in the polarisation, with a control signal flat, not every such curve was filed as active; inconclusive = small, poorly fitted or top-dose-only effect, or effect the other way, or a change in a side signal; inactive = no such curve, though single readings can be large or run the other way; the % refers to the polarisation; note: % is set by controls: 0 for no effect and ±100 for the full control effect
ASM inhibitor: inhibitors of human secretory acid sphingomyelinase; P17405; placental ASM, HMU-PC fluorogenic substrate, 60 min; Potency, µM (titrated, usually from 57.5 µM), without a hit: at the highest dose activity change, negative = inhibition, usual class: inhibitors; actives 0.006% (n = 340,000); AID 504937
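Human placenta-derived ASM enzyme was preincubated with compound for 10 minutes at room temperature, then given fluorogenic substrate HMU-PC0 (9 uM final) for 60 minutes at 37 °C; a pH 10 stop preceded fluorescence reading at Ex 386/Em 447 nm.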
VDR inhibitor: blocks the human vitamin D receptor | P11473 | VDR-SRC2-3 peptide fluorescence polarization, 2 h | Potency, µM, for inactives: max response, negative = inhibition, usual class: inhibitors | actives 0.93% (n = 400,000) | AID 504847; note: % is set by controls: 0 for no effect and ±100 for the full control effect
Target sequence (P11473 whole entry, looked up): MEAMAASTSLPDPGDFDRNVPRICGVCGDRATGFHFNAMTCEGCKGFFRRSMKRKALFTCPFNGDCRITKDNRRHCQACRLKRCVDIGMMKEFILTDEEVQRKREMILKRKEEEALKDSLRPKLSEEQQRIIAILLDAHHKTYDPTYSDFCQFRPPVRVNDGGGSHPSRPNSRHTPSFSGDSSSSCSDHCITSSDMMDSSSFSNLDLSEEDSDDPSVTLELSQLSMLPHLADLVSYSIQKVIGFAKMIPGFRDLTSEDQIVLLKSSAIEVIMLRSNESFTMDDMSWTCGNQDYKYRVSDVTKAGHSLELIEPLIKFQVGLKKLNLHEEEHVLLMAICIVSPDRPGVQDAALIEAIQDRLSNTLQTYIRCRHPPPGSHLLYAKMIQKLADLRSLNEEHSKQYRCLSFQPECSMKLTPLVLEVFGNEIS
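The screen uses fluorescence polarization to detect compounds that interfere with recruitment of the SRC2-3 coactivator peptide to VDR; plates are read after 2 h at room temperature.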
TDP1 inh: blocks human tyrosyl-DNA phosphodiesterase 1; recombinant TDP1, AlphaScreen DNA substrate cleavage; Potency, µM (highest dose often 130 µM), without a hit: at the top dose activity change, negative = inhibition, most hits filed as inhibitors; actives 0.28% (n = 350,000); note: % is set by controls: 0 for no effect and ±100 for the full control effect; nearly all actives have a fitted effect of over 40% in size
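AlphaScreen read-out: signal falls as enzyme removes the 3' tyrosine-FITC from a 5'-biotinylated DNA oligo (15 nM, 5 min, RT). Enzyme was E. coli-made recombinant Tdp1 at 1 nM, exposed to compound for 15 min beforehand; beads 10 ug/ml, 10 min.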
Tb PFK block: T. brucei PFK enzyme inhibition. O15648. Potency, µM (doses to about 57.5 µM), for the others: at the highest dose activity, negative = inhibition, usual class: inhibitors. T. brucei PFK, ADP-Glo luminescence. actives 0.17% (n = 330,000). AID 485367;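 note: 0% = uninhibited 1x PFK enzyme wells and -100% = no-enzyme wells; nearly all actives have a fitted effect of over 60% in size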
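PFK 1.25 nM, F6P 0.5 mM, ATP 0.1 mM, 0.1 M TEA pH 8.0, 5 mM MgCl2, 0.01% Tween20, 0.1% BSA; 45 min RT. ADP-Glo readout. qHTS titration up to 57 uM; curves fitted, compounds curve-classed.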
An asterisk follows results filed as active; ? = inconclusive; . = no result shown; ! = not confirmed by another sample; [ ] = remark or other dose. Unless noted, calls come from the whole dose curve; as a rule, active = well fitted curve in the direction sought with a large enough effect; inconclusive = small, poorly fitted or top-dose-only effect, or another doubt; inactive = no such curve, though single readings can be large; an effect the other way counts as inactive or inconclusive. Potency is the fitted concentration of half-maximal effect.

SMILES	PLK1 PBD block	Pin1 inh	ASM inhibitor	VDR inhibitor	TDP1 inh	Tb PFK block
CC(=O)OC1CC[C@@]2(C)C3CC(=O)[C@]4(C)C(C(C)=O)=CCC4C3CC[C@H]2C1 (some centres undefined)	.	.	.	2µM*	5.4%	.
Cc1cc(/C=C2\C(=O)NC(=O)N(c3ccc(Br)cc3)C2=O)c(C)n1C	-2.4%	?	-1.8%	13.6%	2.7%	2.6%
O=c1[nH]cc(N(CCCl)CCCl)c(=O)[nH]1	.	.	.	17.8µM*	.	.
CC(C)=CCCC1(C)C=Cc2c(O)c3c(c(CC=C(C)C)c2O1)OC12C(=CC4CC1C(C)(C)OC2(C/C=C(/C)C(=O)O)C4=O)C3=O (centres undefined)	.	.	.	2.24µM*	12.9%	.
C[C@@H]1CC[C@H]2[C@@H](C)C(=O)O[C@@H]3OC4(C)CC[C@@H]1[C@]32OO4	.	.	.	-1.4%	9.2%	.
CCCCn1c(O)c(C(C)=NCCc2ccccc2)c(=O)[nH]c1=O	2.2%	-8.3%	-2.8%	-10.8%	3.3%	-0.4%
CN1C(=O)C(=Cc2ccccc2OCc2ccc(C(=O)O)cc2)C(=O)N(C)C1=O	11.9µM*	-9.3%	1.7%	?	-1.2%	1.9%
CN[C@@H]1C[C@H](c2ccc(Cl)c(Cl)c2)c2ccccc21	.	.	.	?	8.3%	.
Cl.Cl.Cl.Cl.Cl.Cl.N.N.N.N.NNNNN.NNNNN.O.O.[Ru].[Ru].[Ru]	.	.	.	?	20.2%	.
Cc1ccc(N2C(=O)/C(=C/N3CCN(C(=O)c4ccco4)CC3)C(=O)NC2=S)cc1C	23.8µM*	?	0.4%	-11.3%	2.5%	4.0%
C=C(C)C#N	.	.	.	.	17.8%	.
CC(C)CCn1c(N2CCN(c3cccc(Cl)c3)CC2)nc2c1c(=O)[nH]c(=O)n2C	-27.0%	0.0%	?	6.5%	-5.2%	-1.4%
Oc1c(Cl)c(Cl)c(Cl)c(Cl)c1Cl	26.7µM*	-7.8%	1.1%	89.1µM*	2.7%	.
CN(C)C(=O)Cl	.	.	.	.	-2.5%	.
CC(C)CCCC1(C)C=Cc2c(O)c3c(c(CCC(C)C)c2O1)OC12C(CC4CC1C(C)(C)OC2(CCC(C)C(=O)O)C4O)C3=O (centres undefined)	.	.	.	-13.5%	8.6%	.
C=C(C)C(=O)CP(=O)(OCC)OCC	.	.	.	-7.0%	0.0%	.
COc1ccc(C=C2C(=O)N(C)C(=O)N(C)C2=O)cc1COc1ccc(NC(C)=O)cc1	-26.8%	-6.9%	4.0%	3.9%	-4.8%	1.7%
CC(Oc1ccc(Br)cc1)C(=O)N(Cc1nc(-c2ccccc2)no1)C(C)C (centres undefined)	.	?	.	-5.9%	4.9%	.
C[N+](C)(C)CC#CCOC(=O)Nc1cccc(Cl)c1	-13.2%	-3.3%	-1.0%	50.1µM*!	8.2%	.
c1ccc2sc(C3(NCC4CC4)CCCCC3)cc2c1	.	.	.	7.0%	7.3%	.
C=C1C(O)C2OC3(CCC(/C=C/C(C)C4CC(C)=CC5(OC(CC(C)(O)C(=O)O)CCC5O)O4)O3)CCC2OC1C(O)CC(C)C1OC2(CCCCO2)CCC1C (centres undefined)	.	.	.	13.3%	-3.1%[3.34 µM]	.
CCBr	.	.	.	.	3.7%	.
CC[C@H](C)/C=C(C)/C=C/C1=CC2=C(Cl)C(=O)[C@](C)(OC(C)=O)C(=O)C2=CO1	1.06µM*	?	-2.0%	?	-9.2%	0.1%
CC(Cl)CCl (centres undefined)	.	.	.	.	5.9%	.
CCOP(=O)(CCP(=O)(OCC)OCC)OCC.C[CH2][Sn]([Cl])([Cl])[CH2]C	8.44µM*	0.0%	1.4%	?	.	.
COc1ccc(N2C(=O)NC(=O)/C(=C\c3cn(C)c4ccccc34)C2=O)cc1	-0.7%	?	1.1%	-4.0%	.	-1.3%
On1ccccc1=S	?	-2.9%	-3.1%	22.4µM*	.	-25.4%
Cc1[nH]c(=S)c(C#N)c2c1CCCC2	26.7µM*	-17.9%	0.3%	?	0.0%	?
CCCCCCNc1nc(OC)nc(N2CC3CC(C2)c2cccc(=O)n2C3)n1 (centres undefined)	2.1%	0.5%	-1.9%	1.7%	1.6%	0.5%
CN(C)C1CSSSC1	.	.	.	6.6%	17.4%	.
